AmpC detergent = AmpC beta-lactamase inhibition with detergent present; AmpC hydrolysis of nitrocefin, absorbance 480 nm, 0.01% Triton; Potency, µM (titrated, usually from 114 µM), inactives show top-dose activity change, negative = inhibition, usual class: inhibitors; 0.041% of 370,000 active; AID 485294; P00811;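 further: potency means the concentration at half of the fitted maximal effect; 0% = no-compound wells and -100% = no-enzyme wells; nearly all actives have a fitted effect of over 25% in size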
Target sequence (P00811 whole entry, looked up): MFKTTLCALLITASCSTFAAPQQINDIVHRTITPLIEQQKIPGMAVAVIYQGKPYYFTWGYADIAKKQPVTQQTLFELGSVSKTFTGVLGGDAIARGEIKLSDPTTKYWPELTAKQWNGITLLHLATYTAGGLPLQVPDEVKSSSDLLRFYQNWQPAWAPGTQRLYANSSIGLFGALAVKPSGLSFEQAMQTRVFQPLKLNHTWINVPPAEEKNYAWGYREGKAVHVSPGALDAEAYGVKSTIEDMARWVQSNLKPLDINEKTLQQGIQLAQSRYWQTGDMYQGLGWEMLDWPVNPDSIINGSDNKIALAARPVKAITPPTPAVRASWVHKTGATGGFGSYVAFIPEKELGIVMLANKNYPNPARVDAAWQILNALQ
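AmpC (5.3 nM in the dispensed reagent) in 20 mM phosphate pH 7.0 with 0.01% (detergent screen) or 0.0001% Triton X-100 was preincubated with compounds for 15 min at room temperature. Nitrocefin was then added from an 800 uM solution, and hydrolysis was followed at 480 nm.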
Shiga inhibitor = blocks Shiga toxin action in Vero cells; inhibition, % at 38.7 µM; 9.2% of 290,000 active; Vero cells, Shiga toxin protein synthesis inhibition reporter; in the data active means inhibition mostly above about 28%, no sharp cut-off; inactive means mostly below about 43%; further: 0% is about no effect
NS1 inh = blocks influenza NS1 protein function. Potency, µM (series often up to 46.1 µM), inactives show top-dose activity, positive = more growth. 0.4% of 270,000 active. AID 2326; calls by dose curve; further: potency means the concentration at half of the fitted maximal effect; actives are rising curves; nearly all actives have a fitted effect of over 50% in size
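Recovery from NS1-induced slow growth read by OD600 in budding yeast switched to galactose assay medium (pH 6.0, -URA) at 1:100 dilution. Compound 23 nl per well; the matching strain lacking NS1 serves as control.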
AmpC inh no detg = blocks E. coli AmpC beta-lactamase in detergent-free assay; Potency, µM (top dose mostly 57.1 µM), without a hit: top-dose activity change, negative = inhibition, actives largely listed as inhibitors; 0.52% of 330,000 active; AmpC nitrocefin hydrolysis, absorbance 480 nm, 0.0001% Triton; P00811;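 further: potency means the concentration at half of the fitted maximal effect; plate controls were no compound for no effect and no enzyme for full effect; nearly all actives have a fitted effect of over 20% in size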
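AmpC (5.3 nM in the dispensed reagent) in 20 mM phosphate pH 7.0 with 0.01% (detergent screen) or 0.0001% Triton X-100 was preincubated with compounds for 15 min at room temperature. Nitrocefin was then added from an 800 uM solution, and hydrolysis was followed at 480 nm.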
CHX counter = counter-screen for Shiga toxin inhibitors: cycloheximide protein synthesis inhibition | cell reporter, cycloheximide protein synthesis inhibition counterscreen | max response, % | 12% of 300,000 active | AID 2314; in the data active means max response mostly above about 13%, no sharp cut-off; inactive means mostly below about 14%; further: read at 38.3 µM for the half of the compounds with a filed dose; 0% is about no effect
Active calls of the source: *; [ ] = another dose, or the depositor's remark. This excerpt belongs to a sample that is enriched for hits. Unless noted, the call rests on the fitted dose curve; in most records, active means well fitted curve in the direction sought with a large enough effect; inconclusive means small, poorly fitted or top-dose-only effect, or another doubt; inactive means no such curve, though single readings can be large; an effect the other way counts as inactive or inconclusive.

`CCOC(=O)c1ccc(NC(=O)c2nn(C)c3c2COc2ccccc2-3)cc1` gave AmpC detergent 13%.
For O=C(Nc1cccc(F)c1)/C(=C\c1cccnc1)NC(=O)c1ccco1 the results were AmpC detergent -1%, Shiga inhibitor -4, NS1 inh 4%, AmpC inh no detg -18% and CHX counter 1.
`O=C(NC(=S)NCc1ccccc1)c1cccs1` gave AmpC detergent -5%, Shiga inhibitor 25, NS1 inh 6%, AmpC inh no detg -40% and CHX counter 14.
OCCN=c1cc(-c2ccccc2)oc2ccc(Cl)cc12 was read as AmpC detergent inconclusive, Shiga inhibitor 190*, NS1 inh -9%, AmpC inh no detg -13% and CHX counter 52*.
C/C(=N\NC(=O)c1nn(C)c(C)c1Br)c1ccc(NC(=O)c2ccccc2F)cc1 was read as AmpC detergent -7%, Shiga inhibitor active, NS1 inh 2%, AmpC inh no detg -7% and CHX counter 18*.
Screening O=C1CCC(C(=O)N2CCCCO2)CN1CCc1ccc(Cl)cc1 (configuration not stated) returned AmpC detergent 9%, Shiga inhibitor 20, NS1 inh 8%, AmpC inh no detg 63% and CHX counter 20*.
CNC(=S)N/N=C/c1c(C)nn(-c2ccc(F)cc2)c1Cl was read as AmpC detergent 0%, Shiga inhibitor 6, NS1 inh -6%, AmpC inh no detg -28% and CHX counter 11.
Screening NNC(=O)c1ccc(Cn2cc(Br)c(N)n2)cc1 returned AmpC detergent -5%, Shiga inhibitor 18, NS1 inh -2%, AmpC inh no detg -19% and CHX counter 12*.
Screening Cc1cnc(C(=O)NNC(=O)c2ccc(Br)cc2)cn1 returned AmpC detergent inconclusive and AmpC inh no detg 0%.
CCc1ccc(NC(=O)c2noc3c2CCCCC3)cc1 was read as AmpC detergent inconclusive, Shiga inhibitor 85*, NS1 inh -6%, AmpC inh no detg -12% and CHX counter 23*.
COC(=O)COc1ccc2oc(-c3ccc(OC)cc3)cc(=O)c2c1 was read as AmpC detergent 3%.
Screening N#Cc1nc(-c2ccccc2F)oc1NCc1ccccc1 returned AmpC detergent -1%, Shiga inhibitor 26, NS1 inh -49%, AmpC inh no detg -17% and CHX counter 18*.
Screening O=C(Nc1ccccc1)C1=C[C@@H](C2CCCCC2)C[C@@H](OCCCCO)O1 returned AmpC detergent -4%, Shiga inhibitor 172*, NS1 inh 0%, AmpC inh no detg 53% and CHX counter 74*.
`CSCCC(=O)N1CCC(n2nccc2NC(=O)CCCc2ccccc2)CC1` gave AmpC detergent 3%, Shiga inhibitor 21, NS1 inh -10%, AmpC inh no detg 42% and CHX counter 17*.
For COc1ccc2cc(/C=C/C(=O)N3CCN(CC(=O)N4CCCCCC4)CC3)ccc2c1 the results were AmpC detergent -12%, Shiga inhibitor 44*, NS1 inh -7%, AmpC inh no detg 180% and CHX counter 37*.
Screening COc1ccc(N/C=C/C(=O)c2cc(OC)c(OC)c(OC)c2)cc1 returned AmpC detergent -12%, NS1 inh 5%, AmpC inh no detg 51% and CHX counter 17*.
Screening CC(=O)c1c(C)[nH]c(C(=O)OCc2ccccc2F)c1C returned AmpC detergent inconclusive, Shiga inhibitor 95*, AmpC inh no detg -18%[11.4 µM] and CHX counter 46*.
For O=[N+]([O-])c1cccnc1N/N=C/c1ccccc1O the results were AmpC detergent -8%, Shiga inhibitor 78*, AmpC inh no detg -14% and CHX counter 43*.
Screening O=C(Nc1cccnc1)c1ccc(COc2ccccc2Br)cc1 returned AmpC detergent -9%, Shiga inhibitor 32, NS1 inh -4%, AmpC inh no detg -11% and CHX counter 24*.
`CCOC(=O)c1ccc(CN(Cc2ccccc2C)S(=O)(=O)c2ccc(C(C)(C)C)cc2)cc1` gave AmpC detergent 0%.
`COC(=O)C1C(=O)c2c([nH]c(C(=O)OC3CCCC3)c2C)CC1C` (configuration not stated) gave AmpC detergent 1%, Shiga inhibitor 49, NS1 inh -4% and CHX counter 47*.
`CC(=O)O[C@H]1C(=O)[C@@]2(C)C([C@H](OC(=O)c3ccccc3)[C@]3(O)C[C@H](OC(=O)[C@H](O)[C@@H](NC(=O)c4ccccc4)c4ccccc4)C(C)=C1C3(C)C)[C@]1(OC(C)=O)CO[C@@H]1C[C@@H]2O` (some centres not stated) gave NS1 inh -6%.
For CCOC(=O)N/N=C\c1ccc(OC/C=C/c2ccccc2)cc1 the results were AmpC detergent inconclusive, Shiga inhibitor 18, NS1 inh 6%, AmpC inh no detg -17% and CHX counter 12.
Screening Cc1ccc(/C=C/C2=NN(Cc3ccc(Cl)c(Cl)c3)C(=O)CC2)cc1 returned AmpC detergent -2%, Shiga inhibitor 31, NS1 inh 9%, AmpC inh no detg -11% and CHX counter 10.
Cc1ccc(C2=NN(S(C)(=O)=O)C(c3ccc4nccnc4c3)C2)cc1 (configuration not stated) was read as AmpC detergent 1%, Shiga inhibitor 46*, NS1 inh 7%, AmpC inh no detg -17% and CHX counter 19*.
O=C(Cc1ccc(F)cc1)NCC1CCCO1 (configuration not stated) was read as AmpC detergent 2%, Shiga inhibitor 17, NS1 inh 5%, AmpC inh no detg -3% and CHX counter 4.
Screening CCn1cc2nc(SCc3ccccc3F)n(Cc3ccc(C)cc3)c(=O)c2n1 returned AmpC detergent -7%.
`CCC(C)NC(=O)c1cc2cc3ccc(OC)cc3nc2s1` (configuration not stated) gave AmpC detergent 1%, Shiga inhibitor 88*, NS1 inh -79%, AmpC inh no detg -3% and CHX counter 57*.
Screening O=C(COc1ccccc1Cl)Nc1ccc(NC(=O)c2ccco2)cc1 returned AmpC detergent -11%, Shiga inhibitor -4, NS1 inh -18%, AmpC inh no detg -7% and CHX counter -3.
`Cn1ncc([N+](=O)[O-])c1C(=O)Nc1cccc2ccccc12` gave AmpC detergent 6%, Shiga inhibitor -25, NS1 inh 5%, AmpC inh no detg -12% and CHX counter -4.
Screening CC(=O)Nc1ccc(C(=O)N/N=C/c2ccccc2OCc2ccccc2)cc1 returned AmpC detergent -5%, Shiga inhibitor 21, NS1 inh -21%, AmpC inh no detg 3% and CHX counter 2.
Cc1ccc(C(=O)COC(=O)CN2C(=O)C3C4CCC(C4)C3C2=O)cc1[N+](=O)[O-] (configuration not stated) was read as AmpC detergent -11%, Shiga inhibitor -1, NS1 inh -12%, AmpC inh no detg -16% and CHX counter 1.
For CS(=O)(=O)N1CCN(c2ccc(NC(=O)c3cc4ccccc4o3)cc2)CC1 the results were AmpC detergent 2%, Shiga inhibitor 21, NS1 inh 8%, AmpC inh no detg -21% and CHX counter 19*.
For Cc1nc(-c2ccc(Cl)cc2)sc1C1(C)CC(c2ccc([N+](=O)[O-])cc2)=NO1 (configuration not stated) the results were AmpC detergent 3%, Shiga inhibitor 2, NS1 inh 1%, AmpC inh no detg -29% and CHX counter 6.
`Cc1cc(=S)n(-c2ccccc2)n1C` gave AmpC detergent 3%, Shiga inhibitor 39*, NS1 inh -1%, AmpC inh no detg -12% and CHX counter 16.

Screening results: PubChem BioAssay, National Center for Advancing Translational Sciences (NCATS)
